# From PubChem BioAssay
# This is a sample that favours compounds with a hit; in the whole collection about 0.45% have one here.
# ERG-DNA inh: blocks human ERG Ets domain binding to DNA; fluorescence polarization, His-ERG Ets domain / labelled DNA; P11308; Potency, µM (top dose mostly 76.9 µM), inactives show top-dose FP activity, negative = inhibition, most hits filed as inhibitors; hit rate 0.028% among 370,000; active means well fitted inhibition curve with a large enough effect in the polarisation, with a control signal flat; inconclusive means small, poorly fitted or top-dose-only effect, or effect the other way, or a change in a side signal; inactive means no such curve, though single readings can be large or run the other way; the % refers to the polarisation;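 further: polarization taken with two DNA probes labelled with fluorescein and Texas red; potency means the concentration at half of the fitted maximal effect; % of control where 0% means no effect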
#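 His-tagged ERG Ets domain (1 uM in the protein solution; 300mM KCl, 50mM Tris-HCl, 1mM EDTA, 1mM DTT, pH 7.5) received compound, then a probe mix of 5 nM fluorescein-DNA and 100nM Texas-615-DNA. Fluorescence polarization was read for both dyes.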
# GoLoco inh red: RGS12 GoLoco-Gai1 interaction inhibition. P63096. AID 880. Gai1:RGS12 GoLoco peptide FP, rhodamine, 10 min. Potency, µM (titrated, usually from 61.6 µM), for inactives: top-dose activity, negative = inhibition, most hits filed as inhibitors. hit rate 0.44% among 230,000; active means well fitted inhibition curve with a large enough effect, not every such curve was filed as active; inactive means no such curve, though single readings can be large or run the other way; further: potency means the concentration at half of the fitted maximal effect; on the % scale 0 is the no-effect control and ±100 the full control effect; nearly all actives have a fitted effect of over 30% in size
# Target sequence (P63096 whole entry, looked up): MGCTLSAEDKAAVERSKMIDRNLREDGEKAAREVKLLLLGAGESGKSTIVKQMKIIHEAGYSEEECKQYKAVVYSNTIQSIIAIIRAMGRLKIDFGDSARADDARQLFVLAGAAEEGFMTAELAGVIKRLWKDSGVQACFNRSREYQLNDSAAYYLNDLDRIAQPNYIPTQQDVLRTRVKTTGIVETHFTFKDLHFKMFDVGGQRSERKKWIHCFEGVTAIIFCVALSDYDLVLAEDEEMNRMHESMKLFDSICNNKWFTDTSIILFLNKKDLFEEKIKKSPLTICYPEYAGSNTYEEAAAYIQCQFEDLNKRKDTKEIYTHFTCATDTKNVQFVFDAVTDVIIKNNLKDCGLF
# CBFb-RUNX1 inh: inhibitors of human CBF-beta and RUNX1 interaction. AlphaScreen CBFb-His/RUNX1-biotin binding, biochemical. Potency, µM (series often up to 59.8 µM), for inactives: at the top dose activity, negative = inhibition, usual class: inhibitors. 230,000 tested, under 10 active; further: % of control where 0% means no effect
#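 Bead-based AlphaScreen assay; binding partners His-tagged CBF-beta and biotinylated RUNX1 at 30 nM each. Compound exposure 15 min after a 20-min protein preincubation; bead step 90 min; all steps at room temperature.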
# TRb-SRC2 inh: TRbeta-SRC2 interaction inhibition; hit rate 0.065% among 280,000; Potency, µM (titrated, usually from 106 µM), without a hit: at the top dose activity change, negative = inhibition, hits mostly inhibitors; AID 1469; TRbeta-SRC2 peptide binding, fluorescence polarization; receptor liganded with 1 µM T3;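 further: potency means the concentration at half of the fitted maximal effect; plate controls were bound peptide for no effect and peptide without receptor for full effect; nearly all actives have a fitted effect of over 50% in size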
# Target sequence (P10828 whole entry, looked up): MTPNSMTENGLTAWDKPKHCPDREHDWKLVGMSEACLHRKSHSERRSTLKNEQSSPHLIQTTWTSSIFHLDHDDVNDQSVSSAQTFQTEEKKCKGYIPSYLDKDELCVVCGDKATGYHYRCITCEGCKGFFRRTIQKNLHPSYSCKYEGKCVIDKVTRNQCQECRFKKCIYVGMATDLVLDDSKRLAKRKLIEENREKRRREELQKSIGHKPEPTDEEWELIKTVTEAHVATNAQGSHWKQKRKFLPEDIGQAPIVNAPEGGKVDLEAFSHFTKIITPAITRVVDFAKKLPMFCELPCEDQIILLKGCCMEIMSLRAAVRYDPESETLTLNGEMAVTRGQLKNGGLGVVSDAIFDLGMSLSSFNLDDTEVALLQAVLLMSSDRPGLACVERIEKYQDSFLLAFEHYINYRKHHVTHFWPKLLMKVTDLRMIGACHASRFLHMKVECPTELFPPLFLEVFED
#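 TRb LBD 0.6 uM + Texas Red SRC2 peptide 20 nM, 1 uM T3, Tris buffer w/ 5% DMSO; compound pinned, 5 h RT; FP read ex 555/em 632; normalized to unbound and bound controls.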
# Integrin act MD: activates integrin-mediated alleviation for muscular dystrophy. alpha7betagal myoblasts, beta-gal FDG fluorescence, 48 h. Potency, µM (top dose mostly 38.3 µM), for inactives: top-dose activation, hits mostly activators. hit rate 0.064% among 350,000;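 further: potency means the concentration at half of the fitted maximal effect; 100% = response of the positive control SU9516; nearly all actives have a fitted effect of over 60% in size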
#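 alpha7betagal+/- myoblasts (passage 13, 250/well) treated 48 h at 37C with compounds at 1:260 dilution of DMSO stock. Lysed, then beta-galactosidase activity read as FDG fluorescence (ex 480/em 540) after 30 min, with pre-read for autofluorescence.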
# TR SRC2 fluor cs: Texas Red fluorescence interference in TRb-SRC2 counter-screen; TRb/SRC2 Texas Red total fluorescence interference; Potency, µM (series often up to 106 µM), for inactives: top-dose fluorescence change, negative = quenching; hit rate 0.29% among 280,000; AID 1479; active means well fitted curve in either direction with a large enough effect; inconclusive means small, poorly fitted or top-dose-only effect; further: potency means the concentration at half of the fitted maximal effect; on the % scale 0 is the no-effect control and ±100 the full control effect
#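 Human TRb ligand-binding domain at 0.6 uM with 20 nM Texas Red SRC2 peptide in Tris buffer containing 1 uM T3 and 5% DMSO, incubated with compound 5 h at ambient temperature. Total fluorescence (555/632 nm) calculated as parallel + 2 × perpendicular.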
# * marks the source's active call; other numbers are inactive results; ? = inconclusive; nt = no result shown; ! = repeats disagree; [ ] = remark or other dose. Unless noted, the call rests on the fitted dose curve; in most records, active means well fitted curve in the direction sought with a large enough effect; inconclusive means small, poorly fitted or top-dose-only effect, or another doubt; inactive means no such curve, though single readings can be large; an effect the other way counts as inactive or inconclusive.
SMILES,ERG-DNA inh,GoLoco inh red,CBFb-RUNX1 inh,TRb-SRC2 inh,Integrin act MD,TR SRC2 fluor cs
Nc1ccc2nonc2c1[N+](=O)[O-],?,14µM*,-12%,-4%,-27%,-1%
Cc1cc(C=C2C(=O)NC(=S)NC2=O)c(C)n1-c1ccc2c(c1)OCO2,5%,46%,1%,-9%,-58%,28184µM*[quencher]
O=C1NC(=O)C(=C/C=C/c2coc3ccc(Br)cc3c2=O)C(=O)N1,nt,-176%,-20%,?,nt,25µM*[fluorescent]
O=C(O)C(F)(F)C(F)(F)C(F)(F)C(F)(F)C(F)(F)C(F)(F)C(F)(F)C(F)(F)F,nt,nt,nt,?,nt,126µM*![quencher]
COc1cccc(-n2c(/C=C/c3ccccc3O)nc3ccccc3c2=O)c1,1%,nt,nt,2%,nt,5%
C[N+]1(C)CCN(c2ccccc2)CC1,10%,28µM*!,15%,-3%,nt,-1%
NS(=O)(=O)C(F)(F)C(F)(F)C(F)(F)C(F)(F)C(F)(F)C(F)(F)C(F)(F)C(F)(F)F,nt,nt,nt,5%[201 µM],nt,3%[201 µM]
Nc1c(C(=O)Nc2ccc(Br)cc2F)sc2nc3c(cc12)N1CCC3CC1,4%,nt,nt,-2%,nt,10µM*[quencher]
O=C1SC(Cc2ccccc2)C(=O)N1c1ccccc1 (stereo unspecified),1%,1%,27%,-9%,7.9µM*,-5%
CC[N+](C)(CC)CCCCOc1ccc2c(c1)C(=O)c1cc(OCCCC[N+](C)(CC)CC)ccc1-2,8%,11µM*,-5%,-2%,-20%,-6%
CCOC(=O)Nc1cccc(OC(=O)Nc2ccccc2)c1,nt,nt,nt,-2%[201 µM],nt,-2%[201 µM]
Nc1ccccc1Cl,7%,50µM*,16%[21.7 µM],8%,nt,-1%
CN(C)C(=S)SSC(=S)N(C)C,-1%,3.2µM*!,?,2%[201 µM],nt,-1%[201 µM]
CC(=O)Nc1cccc([As](=O)(c2cccc(NC(C)=O)c2)c2cccc(NC(C)=O)c2)c1,15%,5µM*,-11%,4%,24%,0%
Cc1cc2c(C(C)C)c(O)c(O)c(C=O)c2c(O)c1-c1c(C)cc2c(C(C)C)c(O)c(O)c(C=O)c2c1O,nt,-6%,?,?,nt,25µM*![quencher]
Nc1c(C(=O)Nc2ccc(F)c(Cl)c2)sc2nc3c(cc12)N1CCC3CC1,3%,nt,nt,1%,nt,2%
Cc1ccc(NC(=O)Cn2cc(C(=O)c3ccccc3)c3ccccc32)cc1,-20%,nt,nt,-15%,nt,0.025µM*[quencher]
Oc1ccc2c3c1OC1C(O)CC[C@@]4(O)[C@@H](C2)N(CC2CCC2)CC[C@]314 (stereo partly specified),nt,6%,3%,2%,nt,-3%
c1ccc(C2CC2)c(OCC2=NCCN2)c1,5%,-1%,8%,?,nt,45µM*![fluorescent]
CCCSC(=O)N(CCC)CCC,nt,nt,nt,4%[201 µM],nt,5%[201 µM]
CNC(=O)/C=C(\C)OP(=O)(OC)OC,nt,nt,nt,-4%[201 µM],nt,1%[201 µM]
CCCCN1C(=O)/C(=C\c2ccco2)C(=O)N(CCc2ccccc2)C1=O,?,134%,?,?,22%,28µM*[fluorescent]
Nc1nc(N)nc(Cl)n1,nt,nt,nt,1%[201 µM],nt,3%[201 µM]
CCOCn1c(-c2ccc(Cl)cc2)c(C#N)c(Br)c1C(F)(F)F,nt,nt,nt,2%[201 µM],nt,-4%[201 µM]
CCCCCCCCCCCC[N+](C)(C)CCOc1ccccc1,nt,16%,29%[21.7 µM],-19%,nt,1%
SMILES,ERG-DNA inh,GoLoco inh red,CBFb-RUNX1 inh,TRb-SRC2 inh,Integrin act MD,TR SRC2 fluor cs
O=C(CCn1nc(-c2ccc(Cl)cc2)ccc1=O)N1CCC2(CC1)OCCO2,10%,-2%,4%,1%,-16%,-2%
CC1CCCC(C2(O)C(=O)Nc3ccccc32)C1=O (stereo unspecified),4%,14µM*,11%,-14%,4%,-1%
Cn1c[n+](C)cc1C(O)c1ccccc1 (stereo unspecified),-14%,14µM*,1%,0%,7%,-5%
CC1=CC(=O)NP(=O)(Oc2ccc3ccccc3c2)N1 (stereo unspecified),-5%,13µM*,-5%,5%,-34%,-3%
CCCCCOc1ccc(C)cc1CN(CCCl)CCCl,-13%,9%,-3%,32µM*,-64%,-1%
CN(C)[C@@H]1C(=O)C(C(N)=O)=C(O)[C@]2(O)C(=O)C3=C(O)c4c(O)cccc4[C@@](C)(O)[C@H]3[C@H](O)[C@@H]12,nt,5.6µM*,nt,-8%[53 µM],nt,-8%[53 µM]
CC(C)C(=O)OCC(C)(C)C(OC(=O)C(C)C)C(C)C (stereo unspecified),nt,nt,nt,-3%[201 µM],nt,-1%[201 µM]
C/C(=N\C(N)=O)N(C)Cc1ccc(Cl)nc1,nt,nt,nt,-1%[201 µM],nt,2%[201 µM]
CCc1ccc(OCC(=O)N2CCN(CCc3ccncc3)CC2)cc1,8%,nt,nt,-16%,nt,708µM*[quencher]
C[n+]1c(-c2ccccc2)c2cc(N)ccc2c2ccc(N)cc21,14µM*,nt,nt,nt,nt,nt
COP(=O)(OC)Oc1nc(Cl)c(Cl)cc1Cl,nt,nt,nt,-10%[201 µM],nt,1%[201 µM]
c1ccc2c(c1)oc1ccccc12,nt,nt,nt,7%[201 µM],nt,0%[201 µM]
Cc1ccccc1-n1c(O)c(/C=C2/C(c3ccccc3)=Nc3ccccc32)c(=O)[nH]c1=O,3%,110%,-4%,?,31%,32µM*[quencher]
c1ccc(-c2ccncc2)cc1,1%,nt,nt,nt,-19%,nt
COC(=O)c1ccccc1N,nt,32µM*,5%[21.7 µM],0%,nt,-3%
CCCCN1C(=O)/C(=C/c2ccc(N(C)C)cc2)C(=O)N(Cc2ccco2)C1=O,?,157%,-24%,?,-8%,40µM*[fluorescent]
CC(=O)N1CCCSC1=Nc1ccccc1,2%,6%,9%,5%,19%,-1%
CC(C1CC1)C(O)(Cn1cncn1)c1ccc(Cl)cc1 (stereo unspecified),nt,nt,nt,0%[201 µM],nt,1%[201 µM]
O=C1NC(=O)C(=Cc2coc3ccccc3c2=O)C(=O)N1,7%,16%,-7%,-5%,-1%,0%
O=c1cc(C(F)(F)F)c2cc3c4c(c2o1)CCCN4CCC3,-5%,13µM*,?,-6%,-64%,3%
O=[N+]([O-])c1ccc(C(c2ccc([N+](=O)[O-])cc2)c2ccc([N+](=O)[O-])cc2)cc1,0%,nt,nt,nt,-15%,nt
CNC(=O)O/N=C(\C)SC,nt,nt,nt,3%[201 µM],nt,1%[201 µM]
c1ccc2cc(CC3=NCCN3)ccc2c1,6%,5%,6%,10%,-21%,1%
CCOc1ccccc1N=C1SCCCN1C,-8%,3.5µM*,0%,3%,13%,-3%
